Test results published in ChEMBL document CHEMBL1157539, “Thousands of chemical starting points for antimalarial lead identification” (Nature, 2010).

Tests used:
Assay type in all cases: functional
[1] = system: Plasmodium falciparum; test: GSK_TCMDC: Inhibition of Plasmodium falciparum 3D7 in whole red blood cells, using parasite LDH activity as an index of growth. Test compounds present at 2uM
[2] = system: Plasmodium falciparum; test: GSK_TCMDC: Inhibition of Plasmodium falciparum Dd2 in whole red blood cells, using parasite LDH activity as an index of growth. Test compounds present at 2uM
[3] = system: HepG2; test: GSK_TCMDC: Percent inhibition of human HepG2 cell line. Test compounds present at 10uM.

SMILES | Inhibition [1] [%] | Inhibition [2] [%] | Inhibition [3] [%]
CC(C)CCNCc1ccc(OCc2cccc(COc3ccc(CNCCC(C)C)cc3I)c2)c(I)c1.Cl | 91 | 49 | 99
Cc1nc2ccc(NC(=O)Nc3ccnc4ccc(C(F)(F)F)cc34)cc2o1 | 89 | 24 | 20
O=C(Nc1nc2cc(S(=O)(=O)NCc3ccc(Cl)c(Cl)c3)ccc2n1CCCn1ccnc1)c1ccc(Cl)cc1.O=C(O)C(F)(F)F | 100 | 44 | 0
Cc1[nH]c(C)c([N+](=O)[O-])c(=O)c1-c1ccc(Oc2ccccc2)cc1 | 98 | 97 | 11
Fc1ccc(C(OCC2CCCN(Cc3cccc4cccnc34)C2)c2ccc(F)cc2)cc1 (stereo not given) | 98 | 97 | 21
COc1cc(NC(=O)/C=C/c2cc(F)cc(F)c2F)cc(OCCN2CCCCC2)c1.O=C(O)C(=O)O | 100 | 80 | 10
O=C(O)C(F)(F)F.c1ccc(CN2CCC(NCc3ccc(-c4ccc(CNC5CCCC5)cc4)cc3)CC2)cc1 | 100 | 98 | 24
CCCC1N=C(N)N=C(N)N1c1ccccc1.Cl (stereo not given) | 93 | 0 | 0
CC(C)CCNC(=O)C1Cc2c([nH]c3cc(Cl)ccc23)C2(CCN(CCc3ccccc3)CC2)N1 (stereo not given) | 100 | 55 | 17
Br.CC1(C)NC(N)=NC(=N)N1OCCCOc1ccccc1Cl | 96 | 94 | 64
COc1ccccc1Cc1nc2ccccc2nc1SCC(=O)Nc1cccc(C(F)(F)F)c1 | 97 | 91 | 8
CCC(C)CC(=O)Nc1ccc(OC)c(S(=O)(=O)N[C@@H]2CCN(C#N)C2)c1 (stereo not given in full) | 94 | 77 | 16
COc1cc(C(=O)NC2CCN(Cc3ccccc3)CC2)ccc1-c1nc2cc(Cl)c(C)cc2[nH]1 | 99 | 97 | 0
Cc1cc([N+](=O)[O-])ccc1N1CCN(CCCCNC(=O)c2ccc(NC(=O)c3ccc(Cl)cc3)cc2)CC1 | 92 | 0 | 33
Cc1cc(CN2CCCN(c3ccc4c(c3)CCN(Cc3ccc(-c5ncc[nH]5)cc3)CC4)CC2)n(C)n1 | 86 | 8 | 5
COc1ccccc1C1CN(CCNC(=O)c2nc(C)c[nH]2)Cc2ccccc2O1 (stereo not given) | 90 | 86 | 4
O=C(Nc1cc(C(F)(F)F)cc(C(F)(F)F)c1)c1cc(Cl)ccc1O [IMD-0354] | 90 | 98 | 84
O=C(C=Cc1ccc(Cl)c(Cl)c1)NCCCCCN1CCCC(CCCNS(=O)(=O)c2cccc3cccnc23)C1 (stereo not given) | 96 | 16 | 37
CCCCOc1cc(CNCCCCCCNCc2cc(OCCCC)cc3ccccc23)c2ccccc2c1.CS(=O)(=O)O | 100 | 92 | 99
CN(C)CCCNc1c2ccccc2nc2ccccc12 | 91 | 4 | 31

SMILES | Inhibition [1] [%] | Inhibition [2] [%] | Inhibition [3] [%]
COc1cc(NC(=O)/C=C/c2ccccc2OC(F)(F)F)cc(OCCN2CCCCC2)c1.O=C(O)C(=O)O | 96 | 6 | 25
Cc1nc(NC2=NCN(CCCN3CCOCC3)CN2)nc2c(C)cccc12 | 89 | 62 | 17
COc1cc(NC(=O)c2sc(-c3ccc(Cl)cc3)cc2Cl)ccc1OCCN1CCCC1.O=C(O)/C=C\C(=O)O | 93 | 21 | 72
O=C(Nc1cccc(CN2CCCN(Cc3ccc(O)cc3)CC2)c1)c1ccc(Br)cc1.O=C(O)C(F)(F)F | 94 | 54 | 19
COc1ccccc1C(=O)Nc1ccc(Nc2nc(C)cc(N(C)C)n2)cc1 | 100 | 76 | 1
CCN(C(=O)CSc1cc(C)c2cc(C)cc(C)c2n1)C1CCS(=O)(=O)C1 (stereo not given) | 97 | 82 | 5
Cl.N#Cc1ccc2c(c1)CCN(CCC1CCC(NC(=O)c3cc4cccc([N+](=O)[O-])c4[nH]3)CC1)C2 (stereo not given) | 100 | 28 | 0
CCc1c(C(=O)NC2CCC(N3CCC(c4ccccc4OC)CC3)CC2)[nH]c2ccc(OC)cc12 (stereo not given) | 100 | 99 | 43
COc1cccc(C(=O)C2CC2CN(C)CCC(O)c2ccc(Cl)c(Cl)c2)c1 (stereo not given) | 99 | 95 | 17
O=C(/C=C/c1ccc(Cl)c(Cl)c1)NCCCCCN1CC[C@H](NC(=O)c2ccc3c(c2)OCO3)C1 | 94 | 3 | 32
N#Cc1ccc(N/C(=N\c2cccc(Cl)c2Cl)NC2Cc3ccccc3C2)c(O)c1 | 94 | 77 | 15
O=C(CSc1nc2ccccc2c(=O)n1CC1CCCO1)Nc1cc(C(F)(F)F)ccc1Cl (stereo not given) | 97 | 95 | 12
O=C(/C=C/c1ccc(Cl)c(Cl)c1)NCCCCCN1CCC(NC(=O)Nc2ccc(C(F)(F)F)cc2)CC1 | 94 | 34 | 58
COc1cc2nc(NCCc3cccc(Cl)c3)nc(NCc3ccccc3)c2cc1OC | 100 | 100 | 97
COCCn1c(C)cc(C(=O)CN2C(=O)NC(C)(c3ccc(C(C)(C)C)cc3)C2=O)c1C (stereo not given) | 97 | 96 | 7
Br.CC1(C)NC(N)=NC(=N)N1OCCCCOc1ccccc1 | 95 | 95 | 60
CC1CCN(Cc2cccc(C(=O)NCc3ccc(F)c(-c4cccc(CN5CCN[C@@H](C)C5)c4)c3)c2)CC1.O=C(O)C(F)(F)F | 91 | 64 | 26
COc1ccc(CNC(=O)C2Cc3ccccc3CN2Cc2ccc3ccccc3c2)cc1 (stereo not given) | 96 | 84 | 15
Cc1cccc2nc(-c3ccc(-c4cccc(CNCc5cccc(N)c5)c4)cc3)[nH]c12.O=C(O)C(F)(F)F | 100 | 87 | 0
Nc1c(Cl)cc(C(O)CNCCCCCOCCc2ccc3ccccc3n2)cc1Cl.O=C(O)/C=C/C(=O)O (stereo not given) | 98 | 97 | 9

SMILES | Inhibition [1] [%] | Inhibition [2] [%] | Inhibition [3] [%]
COc1cncc(/C=C/c2cncc(C(=O)NCCc3ccc(Cl)cc3Cl)c2)c1 | 99 | 49 | 0
COc1ccc2c(=NN=C(C)c3ccccn3)cc(C)[nH]c2c1 | 100 | 51 | 33
COc1ccccc1C1CCN(C2CCC(NC(=O)/C=C/c3cccc(C(F)(F)F)c3)CC2)CC1 (stereo not given) | 99 | 34 | 38
CCc1cc(OC)ccc1C1CCN(CCCCNC(=O)c2ccc(NC(=O)c3ccc(Cl)cc3)cc2)CC1.Cl | 95 | 61 | 23
CN(C)Cc1ccc2nc(-c3cccc(Cc4cc(Cl)ccc4OCc4ccc(Cl)cc4F)n3)[nH]c2c1.Cl | 93 | 26 | 43
O=C(Nc1ccc(-c2cncc(NCCCN3CCCC3)c2)cc1)c1ccccc1 | 94 | 49 | 0
CC(C)COc1ccc(Cl)cc1Cc1ccc(-c2nc3cc(F)c(F)cc3[nH]2)o1 | 95 | 96 | 27
CNC(=O)c1cnc(Nc2ccc(N3CCN(C)CC3)cc2)nc1Nc1cccc([N+](=O)[O-])c1.O=C(O)C(F)(F)F | 100 | 100 | 31
CC(C)NCc1ccc(-c2ccc(-c3nc4cc(F)ccc4[nH]3)cc2)cc1.O=C(O)C(F)(F)F | 100 | 100 | 14
CC(=O)NCCNc1cc(N2CCc3ncnc(Nc4ccc(OCc5c(F)cccc5F)c(Cl)c4)c3C2)ncn1 | 100 | 100 | 55
COc1cccc(C(=O)N2CCN(Cc3cccc(NC(=O)c4cccs4)c3)CC2)c1.O=C(O)C(F)(F)F | 95 | 95 | 6
COc1cccc(CNC[C@@H](O)[C@H](Cc2ccccc2)NC(=O)c2cc(C3CCCC3)cc(N3CCCCS3(=O)=O)c2)c1.Cl | 96 | 83 | 7
O=C1NC(=O)C(c2ccc(Cl)cc2)=C1Nc1cccc(S(=O)(=O)C(F)(F)F)c1 | 99 | 51 | 1
O=C(Nc1cccc(-c2ccc(-c3nc4cc(C(F)(F)F)ccc4[nH]3)s2)c1)c1c[nH]cn1 | 89 | 36 | 55
CC(C)c1ccc2[nH]c(C(=O)NC3CCC(N4CCCc5ccc(C#N)cc5C4)CC3)cc2c1 (stereo not given) | 91 | 27 | 48
COc1ccc2nccc(N3CCC(SCCNCc4cc5c(cn4)OCCO5)C3)c2n1.Cl (stereo not given) | 100 | 100 | 30
CC(=O)Nc1ccc(CN(Cc2cccc(OC(C)(C)C)c2)Cc2ccc3c(c2)OCCO3)cc1 | 95 | 96 | 0
O=C(NCc1ccc2c(c1)OCO2)c1nn(CCN2CCC(N3CCCC3)CC2)cc1-c1ccc(Cl)c(Cl)c1 | 94 | 17 | 21
Cc1nc(C)c(CC(=O)Nc2ccc(-c3ccc(-c4nc5cc(C(F)(F)F)ccc5[nH]4)s3)cc2)s1 | 90 | 29 | 57
O=C(Nc1cccc(-c2cccc(-c3nc4ccccc4[nH]3)c2)c1)c1cccnc1 | 95 | 14 | 12
